In the library only some 9% were active in any assay of this set; here they are far more common.
HPGD block – HPGD (human) dehydrogenase inhibition; Potency, µM, for the others: at the highest dose activity change, negative = inhibition, hits mostly inhibitors; P15428; purified HPGD, NADH fluorescence kinetic, PGE2 substrate; actives 4.3% (n = 150,000); active = well fitted inhibition curve with a large enough effect, not every such curve was filed as active; inconclusive = small, poorly fitted or top-dose-only effect, or another doubt; inactive = no such curve, though single readings can be large or run the other way; note: % is set by controls: 0 for no effect and ±100 for the full control effect
Target sequence (P15428 whole entry, looked up): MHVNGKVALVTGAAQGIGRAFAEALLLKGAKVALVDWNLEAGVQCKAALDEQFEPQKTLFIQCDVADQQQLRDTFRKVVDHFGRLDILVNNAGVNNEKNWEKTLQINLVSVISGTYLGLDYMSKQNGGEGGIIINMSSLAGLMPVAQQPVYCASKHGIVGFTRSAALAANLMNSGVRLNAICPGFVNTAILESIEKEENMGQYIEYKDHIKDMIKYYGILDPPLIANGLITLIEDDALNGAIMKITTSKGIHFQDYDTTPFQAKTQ
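NADH formation kinetics: reaction with 30 uM PGE2 and 1 mM NAD+ (final), 20 nM enzyme, Tris-HCl pH 8 with Tween 20, after 15 min compound preincubation at room temperature. Fluorescence change, last versus first of five reads.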
Lamin A splicing – LMNA splicing modulation; HeLa LMNA splicing GFP/RFP minigene ratio, 48 h; actives 0.01% (n = 200,000); Potency, µM (doses to about 46.1 µM), inactives show at the highest dose ratio change, negative = inhibition, most hits filed as inhibitors; active = well fitted inhibition curve with a large enough effect in the signal ratio, with a control signal flat, not every such curve was filed as active; inconclusive = small, poorly fitted or top-dose-only effect, or effect the other way, or a change in a side signal; the % refers to the signal ratio; note: % is set by controls: 0 for no effect and ±100 for the full control effect
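S3 HeLa stable clones carrying a lamin A-EGFP splicing minigene plus DsRed2 were seeded at 600 cells/well in Opti-MEM with 2% FBS, pin-dosed and incubated 48 h at 37°C. Acumen cytometry (488 nm) gave the GFP/RFP total-intensity ratio.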
ALDH1A1 inh – ALDH1A1 (human) enzyme inhibition. P00352. Purified ALDH1A1, NADH fluorescence, propionaldehyde substrate. Potency, µM (series often up to 75.3 µM), for inactives: at the highest dose activity, negative = inhibition, actives largely listed as inhibitors. actives 7.3% (n = 220,000). AID 1030; active = well fitted inhibition curve with a large enough effect, not every such curve was filed as active; inconclusive = small, poorly fitted or top-dose-only effect, or another doubt; inactive = no such curve, though single readings can be large or run the other way;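 note: plate controls were no enzyme wells and a reference inhibitor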
Target sequence (P00352 whole entry, looked up): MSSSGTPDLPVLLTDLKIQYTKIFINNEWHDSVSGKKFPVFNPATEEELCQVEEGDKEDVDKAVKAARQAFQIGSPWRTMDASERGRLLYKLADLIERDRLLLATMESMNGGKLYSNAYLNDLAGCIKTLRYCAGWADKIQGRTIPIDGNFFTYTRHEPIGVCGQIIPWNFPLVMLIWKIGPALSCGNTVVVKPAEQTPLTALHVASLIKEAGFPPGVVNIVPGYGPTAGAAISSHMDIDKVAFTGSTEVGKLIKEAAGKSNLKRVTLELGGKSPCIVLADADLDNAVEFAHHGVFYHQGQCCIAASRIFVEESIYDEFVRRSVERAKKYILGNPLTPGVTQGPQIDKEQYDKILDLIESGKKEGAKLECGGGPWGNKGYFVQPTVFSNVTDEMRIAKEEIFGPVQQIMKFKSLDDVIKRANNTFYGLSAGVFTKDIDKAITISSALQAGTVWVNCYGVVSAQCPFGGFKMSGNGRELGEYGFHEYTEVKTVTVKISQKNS
HTT ATP protect – protects HTT-Q103 PC12 cells, measured by ATP. Potency, µM (highest dose often 56.4 µM), for inactives: cytoprotection (ATP increase), actives largely listed as activators. actives 0.14% (n = 230,000). PC12 HTT-Q103 induced, cytoprotection, ATP luminescence, 40 h; note: % of control where 0% means no effect; nearly all actives have a fitted effect of over 45% in size
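Compounds were screened for protection of PC12 cells against cell death after tebufenozide induction (100 nM final) of mutant Huntingtin exon 1 (Q103) fused to GFP.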
HttQ103 aggreg – reduces HttQ103-GFP aggregates in PC12 cells | PC12 HttQ103-GFP aggregates, Acumen cytometry, 40 h | actives 1.1% (n = 220,000) | Potency, µM (top dose mostly 46.1 µM), without a hit: top-dose activity change, negative = inhibition, most hits filed as inhibitors | AID 1688; note: % is set by controls: 0 for no effect and ±100 for the full control effect; nearly all actives have a fitted effect of over 60% in size
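Read-out: GFP aggregate count by laser scanning cytometer (488 nm excitation, 500-530 nm emission, 1–25 µm objects >6 SD above background). Cells: PC12, inducible HTTex1-Q103-GFP, 100 nM tebufenozide; compounds titrated.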
Luc counter – counter-screen: inhibitors of Kinase-Glo firefly luciferase | Kinase-Glo luciferase, ATP luminescence, 8 min | Potency, µM (top dose mostly 38.3 µM), for inactives: at the top dose activity change, negative = inhibition, hits mostly inhibitors | Q27757 | actives 0.28% (n = 200,000); note: % is set by controls: 0 for no effect and ±100 for the full control effect; nearly all actives have a fitted effect of over 60% in size
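Luminescence was the read-out, taken after 8-minute incubation at ambient temperature. Luciferase turned over luciferin with 10 uM ATP in imidazole pH 7.2 buffer containing KCl, MgCl2, Tween 20 and BSA.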
Numbers without * were called inactive; ? = inconclusive; / = no result shown; [ ] = dose if it differs, or a comment. Unless noted, calls come from the whole dose curve; as a rule, active = well fitted curve in the direction sought with a large enough effect; inconclusive = small, poorly fitted or top-dose-only effect, or another doubt; inactive = no such curve, though single readings can be large; an effect the other way counts as inactive or inconclusive. Potency is the fitted concentration of half-maximal effect.

SMILES | HPGD block | Lamin A splicing | ALDH1A1 inh | HTT ATP protect | HttQ103 aggreg | Luc counter
COc1ccc(CNC(=O)COC(=O)c2ccccn2)cc1 | / | 3%[46 µM] | 25µM* | -4% | -1% | 0%
CC(=O)N1CCN(CC(=O)Nc2cc([N+](=O)[O-])ccc2Cl)CC1 | / | / | 35µM* | -47%[10 µM] | 2% | /
CCOC(=O)C1CCCN(Cc2ccccc2F)C1 (configuration not stated) | -5% | 4% | 11µM* | -1%[0.074 µM] | -3% | 1%
CN(C)S(=O)(=O)c1cccc(NC(=S)N/N=C/c2ccco2)c1 | / | / | / | 6%[10 µM] | 10%[9.22 µM] | /
CC(=O)Nc1ccc(S(=O)(=O)NC2(C(F)(F)F)C(=O)Nc3c2c(=O)n(C)c(=O)n3C)cc1 (configuration not stated) | 20µM* | -10% | ? | 0% | 1% | -2%
COC(=O)c1sc(N2C(=O)C(=O)/C(=C(/O)c3ccccc3)C2c2ccco2)nc1C (configuration not stated) | 25µM* | -6% | -2% | / | 12% | 0%
FC(F)(F)c1ccccc1C1C2=C(Nc3ncnn31)c1ccccc1CCC2 (configuration not stated) | -7% | -8% | ? | 1% | 5% | 1%
COc1cc(C(C)=O)ccc1OCCN1CCC(Cc2ccccc2)CC1 | / | / | ? | -70% | 6% | -2%
C=CCn1c(Br)nc2c1c(=O)[nH]c(=O)n2C | -17% | 1% | 6% | 7%[1.9 µM] | -20% | -3%
CCCc1cc(=O)oc2cc(Oc3ncccn3)ccc12 | ? | 11% | ? | 5% | -4% | 0%
Fc1ccc(CSc2nc3ncc(Br)cc3[nH]2)cc1 | 0.63µM* | 1% | 7% | 13% | 5% | -3%
CN(C)c1ccc(/C=N/n2c(COc3ccccc3)n[nH]c2=S)cc1 | 13µM* | -12% | 25µM* | -3%[0.074 µM] | -4% | 1%
Cc1nc([N+](=O)[O-])c(Br)n1CC(=O)c1ccc(F)cc1 | / | ? | -3% | -248% | 28µM* | -1%
O=C(N/N=C/c1ccc2c(c1)OCO2)c1ccccn1 | -21% | 17% | 4% | -97% | 18% | 10µM*
CCOc1cc(NC(=S)NCCCN2CCOCC2)c(OCC)cc1NC(=O)c1ccc(OC)cc1 | / | 2%[46 µM] | 10% | 1%[10 µM] | -7%[9.22 µM] | -6%
C/C(=N\NC(N)=S)C1(C)CCCCC1 | 3% | -6% | ? | / | 4% | 2%
C#CCOCCOCCOCCNc1nc(N2CCOCC2)nc(N2CCN(C(=O)Cn3cc(CC(C)O)nn3)CC2)n1 (configuration not stated) | -9% | -2% | 6% | / | -2% | -3%
CCc1c(C(=O)Nc2ccccc2)c(C)[nH]c(=S)c1C#N | 20µM* | 10% | 3.5µM* | -11% | -1%[9.22 µM] | 3%
O=C(CSc1nc2ccccc2c2ccccc12)c1ccccc1 | -20% | / | -12%[13.5 µM] | -2%[10 µM] | / | -2%[7.66 µM]
CCOCC(=O)Nc1nc2ccc(C)cc2s1 | -9% | -12% | 13µM* | -23%[10 µM] | -18% | -8%
CC(=O)Nc1ccc(S(=O)(=O)N2CCN(Cc3cccnc3)CC2)cc1 | 0% | -13% | ? | 9% | -10% | -5%
CCCn1c(SCC(=O)N2CCc3ccccc3C2)nc2c1c(=O)n(C)c(=O)n2C | -2% | 7% | -9% | -5%[10 µM] | -8% | 1%
CC1(C)NC(C)(C)c2nonc2/C1=N\O | -4% | 2% | 13µM* | 7% | 5% | -2%
CCn1cc(S(=O)(=O)Nc2ccccc2C(F)(F)F)cn1 | / | 20%[46 µM] | 6% | 26%[10 µM] | 23%[9.22 µM] | 0%
C[C@@H]1C[C@H]2[C@@H]3CCC4=CC(=O)C=C[C@]4(C)[C@@]3(F)[C@@H](O)C[C@]2(C)[C@@]1(O)C(=O)COP(=O)(O)O | -12% | 8% | -8% | / | 2% | -1%
SMILES | HPGD block | Lamin A splicing | ALDH1A1 inh | HTT ATP protect | HttQ103 aggreg | Luc counter
O=C(Nc1ccc(-c2cn3ccsc3n2)cc1)C1CCCC1 | 14µM* | 5% | -10% | -47% | 5% | 11µM*
CC(=O)c1cccc(NC(=O)c2ccc(S(=O)(=O)N3CCCCC3)cc2)c1 | -7% | -20% | 22µM* | -18%[0.074 µM] | ? | 4%
O=C(Cc1cccs1)N1CCCC(c2nc3c(nnn3Cc3ccccc3Cl)c(=O)[nH]2)C1 (configuration not stated) | ? | 25% | ? | 16% | 7% | -4%
O=C(COC(=O)c1ccc(CO)cc1)NCc1cccs1 | 32µM* | 8% | 5% | 47%[0.074 µM] | -13% | -1%
COc1ccc(/C=N/c2oc(C)c(C)c2C#N)c(OC)c1 | / | 7%[46 µM] | 13µM* | -5%[10 µM] | -12%[9.22 µM] | 1%
CCN(CC)C(=O)c1ccc(S(=O)(=O)NCc2cccnc2)cc1 | ? | ? | 5% | 22%[10 µM] | 11µM* | -4%
CC1CC2=C(NC(=S)NC2c2ccc(F)cc2)/C(=C/c2ccc(F)cc2)C1 (configuration not stated) | -28% | 5% | 3.5µM* | -22% | -23% | 0%
CCCc1[nH]nc2c1C(c1cn[nH]c1-c1ccc(F)cc1)C(C#N)=C(N)O2 (configuration not stated) | -7% | ? | ? | 0%[1.9 µM] | 11µM* | 0%
COc1ccc(CCn2c(=O)[nH]c3cc(C(=O)NCCc4ccccc4)ccc3c2=O)cc1OC | 0% | 5% | 14% | -12% | 20% | -6%
Cc1ccc(S(=O)(=O)NC(=O)Nc2ncc3c(n2)CC(c2ccco2)CC3=O)cc1 (configuration not stated) | 1% | -5% | ? | -6%[10 µM] | -34% | -2%
COc1ccc(CC(=O)Nc2cccc(-c3nnc(-c4ccccc4)o3)c2)cc1OC | -27% | ? | ? | -149%[0.074 µM] | 22µM* | -2%
COc1ccc(C)cc1NS(=O)(=O)c1cccc2nonc12 | -14% | -11% | 14µM* | 7% | 0% | 2%
Cc1nn(-c2ccc(C(=O)O)cc2)c(C)c1Oc1ccccc1O | 14µM* | 13% | 9% | -2% | 15%[9.22 µM] | 2%
O=C(OCc1ccccc1)c1cccc(-c2nnc(-c3ccccc3)o2)c1 | -21% | 9%[0.0737 µM] | ? | -15% | -2% | -4%
CCOc1ccccc1NC(=O)CSc1nnc(-c2ccco2)o1 | -8% | -2% | 3% | 6% | 7% | 2%
COC(=O)c1ccc2c(=O)n(-c3ccccc3)c(SCN3C(=O)c4ccccc4C3=O)nc2c1 | -11% | ? | 13µM* | 4%[10 µM] | -2% | -4%

Source: PubChem (National Center for Advancing Translational Sciences (NCATS))
